The source of these data is PubChem BioAssay (Tox21).

Values joined by “and” are separate entries in the source; they are usually repeats but may differ in a detail not shown here. Identical values can stand only once. Records with an inconclusive call do not appear. Entries that show only a call come without a potency. Active and inactive are the calls of the source. Calls follow the shape of the dose curve; as a rule, active = well fitted activation curve with a large enough effect in the repeat runs; inconclusive = weak or mixed curves; inactive = flat fitted curve, though single readings scatter.
Potency is read from the fitted curve at half-maximal effect.

A short description of this test: A CellTox Green Cytotoxicity Assay to monitor cytotoxicity in HEK293 cells - 16 hour (AID 1224888). Also: nearly all actives have a fitted effect of over 35% in size. Conditions: CellTox Green fluorescence; series mostly up to 76.8 µM. In outline:
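Tox21 screen in HEK293: membrane-impermeant cyanine dye fluoresces on binding dead-cell DNA; compound pinned 5 h post-seeding, plates held at 37 C, signal read repeatedly through 40 h.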
Take `CC(=O)OC1(c2ccccc2)CCN(CCc2ccccc2)CC1`: the Potency entry is “inactive”.
Turning to `CSCCCN=C=S`, the Potency entry is “inactive”.
`CC(C)(C)c1ccc(CSc2cnn(C(C)(C)C)c(=O)c2Cl)cc1`: the Potency entry is “inactive”.
The result for `O=[N+]([O-])c1c2ccccc2cc2ccccc12` reads 5.43 µM (active); that for `O=C(CBr)c1ccc(O)cc1`, “inactive”; that for `CCCN(CCC)CCc1c[nH]c2ccccc12`, “inactive”.
In the case of `N#Cc1c(-c2ccc(Cl)cc2)[nH]c(C(F)(F)F)c1Br`, the Potency entry is “inactive”.
On to `ClC1=C(Cl)C2(Cl)C3C(Cl)C(Cl)CC3C1(Cl)C2(Cl)Cl` (centres undefined), for which the Potency was 54.8 µM (active).
In the case of `CCC(C)c1cc([N+](=O)[O-])cc([N+](=O)[O-])c1OC(=O)C=C(C)C` (centres undefined), the Potency entry was “inactive”.
Regarding `[Cl][Sb]([Cl])[Cl]`, the Potency entry is “inactive”.
Take `CCOP(=S)(OCC)OC(Cl)C(Cl)(Cl)Cl` (centres undefined): the Potency entry is “inactive”.
Consider `Clc1ccc(CO/N=C(\Cn2ccnc2)c2ccc(Cl)cc2Cl)c(Cl)c1`, for which the Potency entry is “inactive”.
Then `CC(=O)/C=C/c1ccc2c(c1)OCO2`, with “inactive”; and `CC(C)CC(C)Nc1ccc(Nc2ccccc2)cc1` (centres undefined), with “inactive”; and `O=[N+]([O-])c1cc(Cl)ccc1Cl`, with “inactive”.
Take `Nc1ccccc1C(=O)Oc1ccc2ccccc2c1`: the Potency result is “inactive”.
Then `COc1ccc(OC)c(C=O)c1`, with “inactive”; and `ClC1=C(Cl)C2(Cl)C3C(Cl)C=CC3C1(Cl)C2(Cl)Cl` (centres undefined), with 55.2 µM (active) and 49 µM (active).
In the case of `CC[C@H](C)[C@H]1O[C@]2(C=C[C@@H]1C)C[C@@H]1C[C@@H](C/C=C(\C)[C@@H](O[C@H]3C[C@H](OC)[C@@H](O[C@H]4C[C@H](OC)[C@@H](O)[C@H](C)O4)[C@H](C)O3)[C@@H](C)/C=C/C=C3\CO[C@@H]4[C@H](O)C(C)=C[C@@H](C(=O)O1)[C@]34O)O2`, the Potency entry is “inactive”.
Consider `CC(C)(C)c1cc([N+](=O)[O-])cc(C(C)(C)C)c1O`, for which the Potency entry was “inactive”.
In the case of `Cc1cc(C(C)(C)c2cc(C)c(O)c(C)c2)cc(C)c1O`, the Potency entry was “inactive”.
Turning to `CC(C)Oc1cccc(NC(=O)c2ccccc2C(F)(F)F)c1`, the Potency is 49 µM (active).
Consider `C[C@]12CC[C@@H]3c4ccc(OC(=O)N(CCCl)CCCl)cc4CC[C@H]3[C@@H]1CC[C@@H]2O`, for which the Potency result was “inactive”.
Consider `CC(C)OC(=S)S`, for which the Potency result was “inactive”.
As to `Clc1ccc(CCC(Cn2ccnc2)Sc2c(Cl)cccc2Cl)cc1` (centres undefined), the Potency result is “inactive”.
With `ClC1=C(Cl)[C@]2(Cl)[C@@H]3[C@@H]4C[C@@H]([C@H]5O[C@@H]45)[C@@H]3[C@@]1(Cl)C2(Cl)Cl`, the Potency was 49 µM (active).
On to `Oc1cc(Cl)c(Cl)c(Cl)c1`, for which the Potency entry is “inactive”.
In the case of `CC(=O)c1cc(C(C)(C)C)cc2c1CCC2(C)C`, the Potency entry is “inactive”.
For `CCCCOCN(C(=O)CCl)c1c(CC)cccc1CC`, the Potency entry is “inactive”.
